# TRHR enhancer-1 = allosterically enhances the human TRH receptor; P34981; TRHR cells, fluo-8 calcium fluorescence, EC20 TRH enhancement; enhancement, % at 2 µM; actives 0.66% (n = 360,000); AID 493056; in the data active = enhancement above about 30%; note: 0% is about no effect
# Target sequence (P34981 whole entry, looked up): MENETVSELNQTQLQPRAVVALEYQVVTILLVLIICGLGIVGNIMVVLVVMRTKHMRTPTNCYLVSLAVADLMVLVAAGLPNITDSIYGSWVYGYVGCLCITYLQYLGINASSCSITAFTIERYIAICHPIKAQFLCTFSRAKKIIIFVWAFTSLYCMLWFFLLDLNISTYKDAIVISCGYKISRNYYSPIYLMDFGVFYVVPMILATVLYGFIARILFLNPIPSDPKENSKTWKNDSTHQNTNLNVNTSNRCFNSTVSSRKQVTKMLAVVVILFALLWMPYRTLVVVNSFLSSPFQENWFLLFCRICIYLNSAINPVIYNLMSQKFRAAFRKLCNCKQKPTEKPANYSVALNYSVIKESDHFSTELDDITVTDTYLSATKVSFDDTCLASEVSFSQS
#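 TRHR-expressing cells loaded with fluo-8 calcium dye were read kinetically (ex 480/em 530) during compound addition, then stimulated with an EC20 of TRH (10 nM final). Enhancement of the Gq-mediated intracellular calcium response was scored.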
# GLP1R inv ag = GLP-1 receptor (human) inverse agonism | HEK293 GLP-1R CRE-luciferase, luminescence, 24 h; GLP-1R form is constitutively active | actives 1.6% (n = 410,000) | Potency, µM (titrated, usually from 38.3 µM), inactives show top-dose activity change, negative = inhibition, most hits filed as inhibitors | P43220 | AID 624417; note: potency is the fitted concentration of half-maximal effect; % is set by controls: 0 for no effect and ±100 for the full control effect; nearly all actives have a fitted effect of over 55% in size
#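 Readout was luciferase luminescence, measured 12 min after detection reagent at room temperature. Beforehand, GLP-1R reporter HEK293 cells had sat 12 h, then received compounds for 24 hr at 37 deg C.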
# HEK293 tox = cytotoxicity counter-screen for GLP-1 receptor inverse agonists | HEK293 cAMP-luciferase reporter cells, luminescence, 24 h | actives 0.13% (n = 410,000) | Potency, µM (series often up to 38.3 µM), for inactives: at the top dose activity change, negative = inhibition, hits mostly inhibitors | AID 624418;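 note: loss of luciferase light is scored as toxicity; potency is the fitted concentration of half-maximal effect; % is set by controls: 0 for no effect and ±100 for the full control effect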
#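 To flag toxic compounds, the library was rerun on cells for 24 hr at 37 deg C and 5% CO2. Viability-linked luminescence was captured 12 min after adding luciferase detection reagent.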
# GLP1R ag = activates the human GLP-1 receptor | P43220 | actives 0.007% (n = 380,000) | HEK293 GLP-1R CRE-luciferase, luminescence, 4-6 h; cells express a hypersensitive GLP-1R form | Potency, µM (series often up to 45.6 µM), without a hit: top-dose activation, most hits filed as activators; note: potency is the fitted concentration of half-maximal effect; % of control where 0% means no effect
# TRHR agonist-1 = agonists of human TRH receptor; TRHR cells, calcium flux fluo-8, FDSS agonist mode; activation, % at 2 µM; actives 0.18% (n = 360,000); AID 493084; in the data active = activation above about 30%; note: 0% is about no effect
#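 In this calcium-flux screen, cells bearing human TRHR are dye-loaded with fluo-8, baselined for 10 cycles, then exposed to library compounds; positive kinetic calcium responses during the agonist phase mark hits, with TRH as control.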
# PTHR1 agonist = activates the human parathyroid hormone receptor PTHR1 | Q03431 | HEK293 GP2 PTHR1 cells, GloSensor cAMP luminescence, 1 h | Potency, µM (titrated, usually from 115 µM), for inactives: at the highest dose activation, actives largely listed as activators | actives 0.075% (n = 410,000) | AID 743266; note: potency is the fitted concentration of half-maximal effect; nearly all actives have a fitted effect of over 55% in size
#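 HEK-293-derived GP2 cells expressing PTHR1 and a GloSensor cAMP reporter, 3,000/well, plated overnight, given luciferin plus IBMX (each 0.5 mM as added) for 1 h at 37 °C, then compound for 1 h at 37 °C. Luminescence was read after 15 min at room temperature.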
# TRHR enhancer-2 = human TRH receptor allosteric enhancement confirmation. shares compounds with TRHR enhancer-1. activity change, negative = inhibition, % at 46.1 µM. TRH receptor cell assay, enhancer confirmation qHTS. 970 tested, under 10 active;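 note: compound effect scored on response to added TRH at EC20 of 10 nM; 0% is about no effect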
# TRHR agonist-2 = confirmation of human TRH receptor agonists; shares compounds with TRHR enhancer-1; TRHR-expressing cells, agonist activation read-out; Potency, µM (series often up to 46.1 µM), without a hit: at the highest dose activation, usual class: activators; actives 8% (n = 970); AID 493078; note: potency is the fitted concentration of half-maximal effect; 0% is about no effect; nearly all actives have a fitted effect of over 75% in size
# * = called active by the depositor; i = inactive; ? = inconclusive; . = no result given; [ ] = another dose, or the depositor's remark. Compounds with a hit are over-represented: about 2.4% of the library has one in this group of screens. Unless noted, calls come from the whole dose curve; as a rule, active = well fitted curve in the direction sought with a large enough effect; inconclusive = small, poorly fitted or top-dose-only effect, or another doubt; inactive = no such curve, though single readings can be large; an effect the other way counts as inactive or inconclusive.
SMILES,TRHR enhancer-1,GLP1R inv ag,HEK293 tox,GLP1R ag,TRHR agonist-1,PTHR1 agonist,TRHR enhancer-2,TRHR agonist-2
O=C(Nc1cccc(S(=O)(=O)N2CCCC2)c1)c1cccc(S(=O)(=O)N2CCOCC2)c1,-4.5,-6.2%,-0.4%,0.3%,29.1,-21.2%,4.3,1.9%
Cc1noc(C)c1CSc1nnc2sc3ccccc3n12,43.4*,12.7%,13.1%,17.6%,0.5,-7.4%[57.5 µM],-5.0,0.5%
CC(C)(C)NC[C@@H](O)COc1ccccc1C1CCCC1,.,.,.,4.9%[19.8 µM],.,.,.,.
Clc1ccc(Oc2cnns2)cc1Cl,44.3*,20.7%,68.0%,6.1%,0.3,i,6.3,0.9%
CCCCc1n(CC(=O)c2ccc(Cl)cc2)c2ccccc2[n+]1C,-10.2,-28.3%,-16.7%,4.0%,1.5,-0.5%,.,.
CCOCc1c(C(=O)Nc2ccccc2N2CCN(C)CC2)oc2ccccc12,43.9*,?,-18.1%,4.4%,0.1,-22.7%,-5.4,6.3%
COc1ccccc1-n1nnnc1SCC(=O)Nc1ccccc1,56.4*,9.2%,5.4%,3.6%,0.4,-20.9%,-4.1,2.4%
CCOC(=O)c1c(C)c(C)n(Cc2cccc(OC)c2OC)c1C,0.7,?,10.0%,9.7%,0.6,-93.6%,.,.
CC(C)Oc1ccc(S(=O)(=O)N2CCCCC2)cc1NC(=O)C1=COCCO1,-3.9,?,-0.8%,-12.1%,-0.3,-55.2%,.,.
N#CC1=C(N)Oc2cc(O)c(Cl)cc2C1c1cccnc1 (configuration not stated),-1.1,15.9%,290.0%,-2.7%,64.5*,-1.7%,5.3,?
CNC(C)C(=O)NC(C(=O)NC(C)C(=O)NNc1ccccc1)C(C)C (configuration not stated),.,?,-29.5%,-2.0%,.,i,.,.
O=C(NCc1ccc2c(c1)OCO2)c1cccc(S(=O)(=O)N2CCCCC2)c1,-16.7,0.0%,-7.6%,2.1%,43.7*,-27.8%,-8.8,1.9%
C=C(C)c1cccc(C(C)(C)NC(=O)Nc2cc(C)ccn2)c1,46.3*,?,2.9%,21.4%,0.3,-31.7%,-11.5,-0.5%
O=C(COC(=O)[C@@H]1CC(O)CN1S(=O)(=O)c1ccc(Cl)c(Cl)c1)NC(=O)NCc1ccccc1 (some centres not stated),.,-30.8%,?,8.8%,.,-15.9%,.,.
O=C(c1ccc(=O)oc1)N1CCN(C(c2ccccc2)c2ccccc2)CC1,-2.1,-5.9%,-4.5%,-16.5%,0.6,-5.8%[57.5 µM],.,.
COc1ccccc1CC(=O)NC1CCN(Cc2ccccc2)CC1,-3.7,16.7%,10.0%,-1.5%,-0.3,i,.,.
CC(C)(c1ccccc1)c1ccc(OCC2CO2)cc1 (configuration not stated),12.5,-31.1%,-1.3%,5.7%,-0.2,-34.4%,.,.
NC(=O)N/N=C/c1ccc2cccc(OCc3ccccc3)c2n1,8.1,49.3%,2.4%,18.7%,-0.2,i,.,.
CN1CCc2c(n(CC(O)CNCc3ccccc3)c3ccccc23)C1=O (configuration not stated),-4.1,?,-9.6%,-3.7%,-0.8,-1.5%,.,.
O=C(CCC1N=C2c3ccccc3N=C(SCc3cccc(Cl)c3)N2C1=O)NCc1ccco1 (configuration not stated),49.5*,?,6.8%,0.7%,-0.1,-34.8%,-6.1,?
COC(=O)c1cc(Br)c(=O)n(CCN2CCCC2)c1,-6.5,2.2%,16.5%,-4.7%,0.9,i,.,.
CN(C)C(=O)c1ccc(SC(=S)NCc2ccccc2)cc1,.,9.7%,3.2%,-0.4%,.,-2.1%,.,.
CC(C)(C)OC(=O)C[C@H]1C/C=C\C[C@@H](CC(=O)N[C@@H](CO)Cc2ccccc2)C(=O)NC[C@H](c2ccccc2)OC1=O,.,11.2%,11.0%,3.8%,.,-2.8%,.,.
CCN(CC)C(=O)c1sc2nc(-c3cccs3)cc(-c3ccc(Cl)cc3)c2c1N,-0.1,?,450.1%,-0.9%,28.1,i,-2.0,18.4µM*
CN(C)CCCNC1=CC(=O)CC(c2ccccc2)C1 (configuration not stated),55.8*,12.6%,31.4%,-2.9%,-0.1,i,11.7,-0.6%
SMILES,TRHR enhancer-1,GLP1R inv ag,HEK293 tox,GLP1R ag,TRHR agonist-1,PTHR1 agonist,TRHR enhancer-2,TRHR agonist-2
Cc1cc(C)nc(NN2C(=O)/C(=C/c3ccc(O)cc3)SC2=S)n1,7.2,-18.0%,-10.1%,-9.0%,35.8*,-4.6%[57.5 µM],-6.0,20.6µM*
O=C1/C(=C\c2ccc(O)cc2)SC(=S)N1c1cccnc1,-2.4,-10.3%,-20.6%,-0.9%,36.2*,6.8%,-6.0,?
CCN(CC)c1ccc(CN2CCC(C(=O)NCc3ccc(C)cc3)CC2)cc1,44.8*,?,-9.2%,1.8%,-0.4,-31.9%,9.2,2.2%
CCCN(CCC)S(=O)(=O)c1ccc(Cl)c(OC)c1,3.6,?,4.8%,4.6%,-0.3,-5.9%,.,.
Cc1ccc(NCC(=O)Nc2ccc(Br)cc2)cc1C,70.3*,-3.7%,-8.8%,0.3%,0.0,-10.3%,4.1,-0.3%
Cc1ccc(NC(=O)C2CC(O)CN2C(=O)Oc2ccccc2)c(C)c1 (configuration not stated),16.4,10.6%,10.0%,8.8%,-0.1,i,.,.
Cc1cc(N2C(=O)C(=O)/C(=C(/O)c3ccc(F)cc3)C2c2ccc(F)cc2)no1 (configuration not stated),6.0,-13.5%,8.0%,-3.0%,-0.4,-13.5%,.,.
Cc1ccc(S(=O)(=O)N(Cc2ccc(F)cc2)Cc2ccco2)cc1,-7.0,?,22.9%,8.9%,1.0,-6.9%,.,.
COc1cccc(C(=O)Nn2c(-c3cccs3)nc3ccccc3c2=O)c1OC,0.3,-30.5%,-9.5%,9.7%,-0.5,-11.8%,.,.
CC(C)[C@@H]1NC(=O)c2cc([N+](=O)[O-])cc(I)c2OCC[C@@H](C(N)=O)NC(=O)[C@H](CCC(=O)O)NC1=O,-2.8,20.3%,-30.9%,-1.7%,0.1,-16.9%,.,.
CCN(C(=O)COC(=O)/C=C/c1ccccc1Cl)c1c(N)n(Cc2ccccc2)c(=O)[nH]c1=O,51.6*,-7.0%,14.8%,-11.9%,0.6,i,-2.9,2.3%
COc1cccc(NC(=S)N(Cc2ccccn2)Cc2ccccc2Cl)c1,43.2*,?,?,14.3%,0.3,-4.6%,-4.7,2.1%
CCNc1nc(NCC)n2c(SCC(=O)Nc3ccc(C)c(C)c3)nnc2n1,45.1*,-15.6%,-2.7%,10.8%,-0.2,i,14.2,4.5%
NNC(=O)CSc1cccc2cccnc12,-4.2,26.4%,4.3%,16.0%,-0.2,-8.7%,.,.
